Sampled rows, rich in hits. Any-hit rate of the full collection: about 3.4%.
GAA850 FXN act = FXN promoter activators, primary screen, cell-based, luciferase luminescence, HEK293 lucGAA850; 360,000 tested, 0.56% active; activation, % at 6 µM; AID 540364, 2011; HEK293 lucGAA850 FXN promoter luciferase reporter, 24 h; percent of 10 µM SAHA response;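 active means activation above the average of all compounds screened plus 3 SD, cutoff fixed separately per campaign, cut at about 7.5% in these data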;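 further: 0% = DMSO wells and 100% = 10 µM SAHA wells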
HSF1 inh = HSF1 inhibitors in luciferase reporter cells, primary screen, cell-based, NIH3T3, luminescence | 300,000 tested, 0.77% active | NIH3T3-HGL HSE-luciferase, MG132-induced, luminescence 8 h; stronger effect = lower value | activity change, negative = inhibition, % at 7.5 µM (by protocol);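 active means more than half of replicate wells show activity change below -50%, luminescence cut by over half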;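 further: luciferase reports HSF-1 transcriptional activity via heat shock element; 0% = median of DMSO wells and -100% = zero luminescence signal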
HSP90 inh = HSP90 inhibitors, primary screen, cell lysate, luminescence | Heat shock protein HSP 90 (rabbit reticulocyte lysate; luciferase refolding) | Rabbit reticulocyte lysate, luciferase refolding luminescence, 3 h | inhibition, % at 5.6 µM | 290,000 tested, 0.91% active | AID 1789, 2009;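 active means inhibition above the screen-wide mean plus 3 SD, computed separately per campaign, cut at about 16% in these data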;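 further: 0% = DMSO wells and 100% = 60 µM geldanamycin wells; inhibitors lower the luminescence because luciferase stays unfolded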
SMARCA2 activ = SMARCA2 (BRM) function activators, primary screen, cell-based, luminescence, high throughput | activation, % at 9.1 µM | 370,000 tested, 1% active | MG213 cells, MMTV-luciferase reporter, dexamethasone, overnight; in the data active means activation above about 7.8%;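 further: 0% = vehicle wells and 100% = reference activator wells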
PG9 binder = binders of HIV-1 gp120 antibody PG9, primary screen, biochemical, TR-FRET; AID 624416, 2012; TR-FRET gp120-PG9 antibody binding; inhibition, % at 6.7 µM; 360,000 tested, 0.43% active; in the data active means inhibition above about 8.5%
AI-2 QS mod = Vibrio harveyi AI-2 quorum sensing modulators, primary screen, JMH597 strain, luminescence/OD600 ratio; Vibrio harveyi JMH597 AI-2 luminescence/OD600 ratio, 9 h; stronger effect = lower value; strain lacks LuxN and CqsS sensors; 0 = neutral-control median; activity change, % at 7.5 µM; 300,000 tested, 0.4% active; AID 2094, 2009; in the data active means activity change below about -75%, passing the limit was not always enough;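 further: luminescence divided by OD600 gain over 9 h not by final OD600 alone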
SMARCA2 act conf = SMARCA2 (BRM) function activators, confirmation, cell-based, luminescence, triplicate. shares compounds with SMARCA2 activ. MG213 cells, MMTV-luciferase with dexamethasone, overnight; MG213 cells expressing E1A, Rb sequestered; DMSO wells 0%, reference activator 100%. activation, % at 9.1 µM. 3,500 tested, 30% active. AID 652260, 2013;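 active means activation above its plate's cutoff, the mean activation of tested wells plus 3 SD, cut at about 7.9% in these data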
GAL4-VP16 Luc = GAL4-VP16 luciferase reporter activation, counter-screen for SMARCA2 (BRM) activator project, cell-based, pG5luc, luminescence, high throughput; shares compounds with SMARCA2 activ; HEK293 GAL4-VP16 pG5luc reporter; scaled: DMSO wells 0%, SAHA wells 100%; activation, % at 9.1 µM; 3,500 tested, 41% active;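 active means activation above the solvent-only control well mean plus 3 SD, averaged across control plates, cut at about 5.2% in these data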
Active calls of the source: *; x = no result given.

SMILES	GAA850 FXN act	HSF1 inh	HSP90 inh	SMARCA2 activ	PG9 binder	AI-2 QS mod	SMARCA2 act conf	GAL4-VP16 Luc
COC(=O)C1=C(C)N(Cc2cccc(C(F)(F)F)c2)C(=NCc2ccccc2C(F)(F)F)NC1c1ccc(Cl)cc1 (configuration not stated)	x	x	x	-6	0	x	x	x
CCS(=O)(=O)N1Cc2ccccc2CC1C(=O)Nc1ccc(F)cc1 (configuration not stated)	3	2	2	5	-2	33	x	x
c1ccc(-c2nc(NCc3cccnc3)c3ccccc3n2)cc1	4	4	3	x	x	20	x	x
COc1ccc(NC(=O)c2cc3ccccn3n2)cc1	0	8	11	10*	0	13	4	12*
Cn1cccc1C(=O)OCc1ccc(C(C)(C)C)cc1	3	18	-4	11*	-1	46	7	6.4*
O=C(CSc1nc2ccccc2s1)N/N=C/c1ccco1	4	-8	-2	8.8*	0	27	8.9*	0
O=C(NCc1cccs1)C1C2C=CC3(CN(Cc4ccccc4)C(=O)C13)O2 (configuration not stated)	x	x	x	3	x	x	x	x
CCC(C)(C(=O)NC1CCCCC1)N(Cc1ccco1)C(=O)CC1NC(=O)NC1=O (configuration not stated)	2	-7	6	8.4*	-1	2	-3	0
O=C(CCC(=O)c1cccs1)NC(c1ccccc1)c1ccccc1	0	2	1	9.0*	0	5	-1	0
Cc1ccsc1C=Nn1c(-c2n[nH]c3c2CCC3)n[nH]c1=S	x	x	x	-7	x	x	x	x
CCN1C(=O)[C@H]2[C@H]3CN=C(SCc4ccccc4)N3[C@@](C)(C(=O)OC)[C@H]2C1=O	0	x	x	-1	1	x	x	x
COC(=O)C1CN(Cc2cn(Cc3ccc(F)cc3)nn2)CCS(=O)(=O)N1Cc1ccccc1 (configuration not stated)	x	x	x	-3	x	x	x	x
C1CCC(n2nnnc2CN2CCN(C3CCCC3)CC2)CC1	0	0	3	2	-3	-4	x	x
N#Cc1ccc(NC(=O)OC2CCC23CCC(c2ccccc2)CC3)cc1 (configuration not stated)	x	x	x	-3	x	x	x	x
CCOc1ccc2nc(NC(=O)COC)sc2c1	7	24	1	8.0*	-2	40	15*	13*
COc1cccc(N(C)C(=O)[C@@H](C2CC2)[C@@H](O)c2ccc(Cl)cc2)c1	x	x	x	0	x	x	x	x
Cc1cc(C(=O)COC(=O)c2ccc(Br)o2)c(C)n1C	3	22	0	9.7*	-1	17	15*	6.5*
C[C@H](O)[C@@H]1CN2CCc3ccc(-c4ccc5c(c4)OCO5)cc3[C@@H]2C[C@@H]1N(C)C(=O)c1cccc(Cl)c1	x	x	x	-2	-2	x	x	x
Cc1cc(-c2ccco2)c(C#N)c2nc3ccccc3n12	4	27	2	12*	1	20	41*	6.5*
Cc1cccn2c(=O)c3cc(C(=O)NC4CCCC4)c(=N)n(C4CCCCC4)c3nc12	0	-3	6	8.2*	-5	2	8.3*	-1
O=c1nccc(N/N=C/c2ccccc2)[nH]1	4	0	5	8.2*	-3	33	6	4
O=C(CCn1nnc2ccccc21)Nc1nnc(COc2ccccc2F)s1	1	6	2	-3	2	12	x	x
c1ccc(N=Nc2ccc(C3=NCCO3)cc2)cc1	3	x	x	10*	-5	x	9.2*	9.8*
O=C(Nc1cccnc1)c1cc(-c2cc(Cl)ccc2O)n[nH]1	5	1	1	11*	0	-5	9.6*	9.9*
COc1ccc(N2CCN(C(=O)CCNS(=O)(=O)c3ccc4c(c3)CCC(=O)N4)CC2)cc1	1	x	0	1	-2	x	x	x
SMILES	GAA850 FXN act	HSF1 inh	HSP90 inh	SMARCA2 activ	PG9 binder	AI-2 QS mod	SMARCA2 act conf	GAL4-VP16 Luc
NC(=O)c1ccsc1NC(=O)COC(=O)c1ccc([N+](=O)[O-])o1	0	x	x	3	0	x	x	x
CCN1CCN(c2cc(C)c3cc(NC(=O)c4cc(OC)cc(OC)c4)ccc3n2)CC1	3	9	1	9.9*	1	2	14*	5.5*
COc1ccc(-c2cc(-c3nnc(SCC(=O)Nc4ccc(OCc5ccccc5)cc4)n3N)[nH]n2)cc1	x	x	x	-2	x	x	x	x
CC(=O)N1CCn2c3ccc(C)cc3c3cccc1c32	1	36	-2	8.4*	1	20	6	3
C=CCOC(=O)c1sc(NC(=O)c2ccco2)nc1C	5	16	2	8.0*	-1	5	18*	6.7*
O=C(/C=C/c1ccc(-c2ccccc2)o1)c1ccccc1	4	42	8	12*	-2	13	21*	5
O=[N+]([O-])c1ccccc1-c1nc(-c2ccc(Br)o2)no1	6	19	6	5	-1	22	x	x
CN(C)S(=O)(=O)n1cc(/C=C(\NC(=O)c2ccccc2F)C(=O)N2CCCCC2)c2ccccc21	1	x	x	4	-1	x	x	x
CCN(CC)CCCNC(=O)CSc1nnc(-c2ccncc2)n1-c1ccc(OC)cc1	x	x	x	-3	x	x	x	x
Cn1c(=N)n(CC(=O)O)c2ccccc21	-2	0	1	1	-1	7	x	x
O=C(C(=O)N1CCN(S(=O)(=O)c2ccccc2)CC1)c1cccc(C(F)(F)F)c1	x	x	x	1	1	x	x	x
Cc1ccc2cc(/C=C(\C#N)C(N)=O)c(N3CCCCC3)nc2c1	1	-5	-1	4	0	26	x	x
COCCNc1nc(-c2cc(F)ccc2C)c2sc(-c3ccccc3)cc2n1	-1	x	x	0	-2	x	x	x
Cc1cc(C)c(S(=O)(=O)c2ccc(Cl)cc2)c(=O)[nH]1	1	-10	2	-1	-2	9	x	x
CC1CC(NC(=O)/C=C/C(=O)O)CC(C)(C)C1 (configuration not stated)	2	1	1	10*	-1	22	-2	1
COC(=O)CNC(=O)COC(=O)c1ccc(Cl)nc1	-1	-3	9	8.8*	1	10	0	1

Screens (PubChem BioAssay)
